Experimental data as given in PubChem BioAssay (Tox21).
“And” between values parts separate entries of the source, which are not always exact repeats. Equal entries are not always repeated. Results filed as inconclusive are left out. A structure can be active in one record and inactive in another. The source made the active and inactive calls. Unless noted, the call rests on the fitted dose curve; in most records, active means well fitted curve in the direction sought with a large enough effect in the repeat runs; inconclusive means weak or mixed curves; inactive means no such curve, though single readings can be large; an effect the other way counts as inactive or inconclusive.

Tests used:
[1] = qHTS assay to identify small molecule antagonists of the glucocorticoid receptor (GR) signaling pathway - cell viability counter screen (AID 720693); further: nearly all actives have a fitted effect of over 55% in size; further: potency means the concentration at half of the fitted maximal effect
[2] = qHTS assay for identifying genotoxic compounds that show differential cytotoxicity against isogenic chicken DT40 cell lines with known DNA damage response pathways - wild type cell line (AID 743012); further: nearly all actives have a fitted effect of over 60% in size; further: potency means the concentration at half of the fitted maximal effect
Summary of the method: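 First, wild type DT40 cells were plated at 300 per well and equilibrated about 0.5 h at 37 C/5% CO2. Next, compounds in DMSO were added and exposure lasted 40 h. Finally, CellTiter-Glo was added for 30 min at room temperature and luminescence recorded.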

[3] = qHTS assay for identifying genotoxic compounds that show differential cytotoxicity against isogenic chicken DT40 cell lines with known DNA damage response pathways - Rev3 mutant cell line (AID 743014); further: nearly all actives have a fitted effect of over 55% in size; further: potency means the concentration at half of the fitted maximal effect
[4] = qHTS assay to identify small molecule antagonists of the androgen receptor (AR) signaling pathway - cell viability counter screen (AID 743033; further: nearly all actives have a fitted effect of over 45% in size; further: potency means the concentration at half of the fitted maximal effect)
[5] = qHTS assay to identify small molecule antagonists of the androgen receptor (AR) signaling pathway using the MDA cell line - cell viability counter screen (AID 743041; further: nearly all actives have a fitted effect of over 45% in size; further: potency means the concentration at half of the fitted maximal effect)
Summary of the method: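 MDA-kb2 AR-luc human breast carcinoma cells (MMTV-luciferase, AR/GR responsive) were treated with compounds plus R1881 agonist for 16 h at 37 °C. Viability was read as CellTiter-Fluor fluorescence in the same wells as the reporter assay.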

[6] = qHTS assay for identifying genotoxic compounds that show differential cytotoxicity against isogenic chicken DT40 cell lines with known DNA damage response pathways - Rad54/Ku70 mutant cell line (AID 743015); further: nearly all actives have a fitted effect of over 60% in size; further: potency means the concentration at half of the fitted maximal effect
[7] = target: Androgen receptor (Homo sapiens) (UniProt P10275); assay: qHTS assay to identify small molecule antagonists of the androgen receptor (AR) signaling pathway (AID 743035; active means well fitted inhibition curve with a large enough effect in the signal ratio in the repeat runs, not every such curve was filed as active; the % refers to the signal ratio; further: potency means the concentration at half of the fitted maximal effect)
Sequence of Androgen receptor (Homo sapiens) (P10275 whole entry, looked up): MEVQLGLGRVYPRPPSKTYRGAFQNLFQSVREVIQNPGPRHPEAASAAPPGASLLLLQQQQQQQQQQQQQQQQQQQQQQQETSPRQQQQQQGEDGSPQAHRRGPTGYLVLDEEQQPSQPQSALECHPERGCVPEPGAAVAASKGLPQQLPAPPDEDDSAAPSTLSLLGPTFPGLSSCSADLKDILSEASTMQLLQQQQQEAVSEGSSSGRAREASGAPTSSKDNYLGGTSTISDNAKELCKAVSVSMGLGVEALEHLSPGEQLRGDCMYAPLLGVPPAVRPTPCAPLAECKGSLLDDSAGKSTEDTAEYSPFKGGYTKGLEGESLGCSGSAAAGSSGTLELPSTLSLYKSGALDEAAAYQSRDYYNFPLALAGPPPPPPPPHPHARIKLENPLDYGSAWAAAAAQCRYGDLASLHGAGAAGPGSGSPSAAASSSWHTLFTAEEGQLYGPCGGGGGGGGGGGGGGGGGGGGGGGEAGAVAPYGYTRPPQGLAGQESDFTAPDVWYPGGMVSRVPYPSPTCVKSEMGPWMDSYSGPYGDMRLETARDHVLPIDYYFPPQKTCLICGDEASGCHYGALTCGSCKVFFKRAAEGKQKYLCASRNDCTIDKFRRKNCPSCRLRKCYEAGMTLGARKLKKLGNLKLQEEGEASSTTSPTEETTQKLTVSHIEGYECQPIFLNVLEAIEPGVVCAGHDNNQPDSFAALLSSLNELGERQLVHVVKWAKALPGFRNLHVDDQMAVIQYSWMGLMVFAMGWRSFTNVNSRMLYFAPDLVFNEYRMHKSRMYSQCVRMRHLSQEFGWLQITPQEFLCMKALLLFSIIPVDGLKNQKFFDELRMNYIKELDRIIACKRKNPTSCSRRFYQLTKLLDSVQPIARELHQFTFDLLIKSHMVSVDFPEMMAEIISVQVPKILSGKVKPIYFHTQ
Summary of the method: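 Beta-lactamase FRET read (2 h RT incubation with LiveBLAzer B/G) following 16 h of compound plus R1881 treatment of AR-UAS-bla HEK293 cells, which had been pre-incubated 4 h at 37C.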

[8] = target: Androgen receptor (Homo sapiens) (UniProt P10275); assay: qHTS assay to identify small molecule agonists of the androgen receptor (AR) signaling pathway using the MDA cell line (AID 743040; further: nearly all actives have a fitted effect of over 20% in size)
Summary of the method: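 MDA-kb2 breast carcinoma cells stably carrying an MMTV-driven luciferase reporter (AR- and GR-responsive) were seeded and held 5 h at 37C, 0% CO2, then exposed to compounds in DMSO for 16 h. Luminescence was read 30 min after ONE-Glo addition.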

[9] = target: Androgen receptor (Homo sapiens) (UniProt P10275); assay: qHTS assay to identify small molecule antagonists of the androgen receptor (AR) signaling pathway using the MDA cell line (AID 743042; further: nearly all actives have a fitted effect of over 55% in size; further: potency means the concentration at half of the fitted maximal effect)
Summary of the method: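 MDA-kb2 cells (human breast carcinoma, stably carrying an MMTV-luciferase reporter responsive to AR and GR) were plated at 3,000 cells/well and preincubated 5 hr at 37C, then given compound plus R1881 agonist for 16 h. ONE-Glo luminescence was read.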

[10] = target: Androgen receptor (Homo sapiens) (UniProt P10275); assay: qHTS assay to identify small molecule agonists of the androgen receptor (AR) signaling pathway (AID 743036; active means well fitted activation curve with a large enough effect in the signal ratio in the repeat runs, with a control signal flat, not every such curve was filed as active; the % refers to the signal ratio)
Summary of the method: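 Screening used 2,000 AR-bla HEK293 cells per well, treated 16 h at 37C with test compounds in DMSO alongside positive and DMSO-only controls; beta-lactamase activity was then read by LiveBLAzer B/G FRET fluorescence after 2 h at room temperature.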
On the % scale 0 is the no-effect control and ±100 the full control effect.

O=C1CCc2cc(OCCCCc3nnnn3C3CCCCC3)ccc2N1
inactive: Potency [1] | Potency [2] | Potency [3] | Potency [4] | Potency [5]

CC[N+](CC)(CC)CCOC(=O)C(C1CCCC1)C1CCCC1
inactive: Potency [1] | Potency [4] | Potency [5]
active: Potency [2] 5.31 µM | Potency [3] 11.9 µM

OC12N=C(c3ccccc3)SC1Cc1cc(Cl)ccc12 (centres undefined)
inactive: Potency [1] | Potency [5]
active: Potency [2] 68.6 µM | Potency [3] 68.6 µM | Potency [6] 43.3 µM

O=C(c1ccc(O)c(O)c1)c1ccc(O)cc1O
inactive: Potency [1] | Potency [4] | Potency [5]
active: Potency [2] 43.2 µM | Potency [3] 21.6 µM

Nc1nc(N)nc(-c2cc(Cl)ccc2Cl)n1
inactive: Potency [1] | Potency [2] | Potency [3] | Potency [4]

NC[C@H]1O[C@H](O[C@H]2[C@H](O[C@@H]3O[C@H](CO)[C@@H](O)[C@H]3O)C(O)[C@H](N)C[C@@H]2N)[C@H](N)[C@@H](O)[C@@H]1O (some centres undefined)
inactive: Potency [1] | Potency [2] | Potency [3] | Potency [4] | Potency [5]

CN(C)c1ccc(C(=C2C=CC(=[N+](C)C)C=C2)c2ccc(N(C)C)cc2)cc1
active: Potency [1] 6.01 µM and 3.45 µM and 9.77 µM | Potency [2] 335 nM and 542 nM and 193 nM | Potency [3] 473 nM and 483 nM and 243 nM | Potency [4] 1.69 µM and 1.37 µM and 347 nM | Potency [7] 0.347 µM | Potency [9] 2.37 µM and 859 nM and 864 nM
inactive: outcome [8]

O=C(/C=C/c1ccccc1)OC/C=C/c1ccccc1
inactive: Potency [1] | Potency [4] | Potency [7] | Potency [10] | outcome [8] | Potency [5] | Potency [9]
active: Potency [2] 17.2 µM | Potency [3] 15.4 µM

O=C1OC2(c3ccc(O)cc3Oc3cc(O)ccc32)c2ccc(N=C=S)cc21
inactive: Potency [1] | Potency [2] | Potency [3] | Potency [4]

CCCCC/C=C\C/C=C\CCCCCCCC(=O)O
inactive: Potency [1] | Potency [2] | Potency [3] | Potency [4] | Potency [5]

Cc1c(C)c2c(c(C)c1OC(=O)c1cccnc1)CC[C@@](C)(CCC[C@H](C)CCC[C@H](C)CCCC(C)C)O2
inactive: Potency [1] | Potency [2] | Potency [3] | Potency [4] | Potency [5]

COc1ccc2cc1Oc1ccc(cc1)C[C@H]1c3c(cc4c(c3Oc3cc5c(cc3OC)CCN(C)[C@@H]5C2)OCO4)CCN1C
inactive: Potency [1] | outcome [8] | Potency [9]
active: Potency [2] 7.5 µM | Potency [3] 8.41 µM | Potency [6] 8.41 µM

CCC(C)[O-].CCC(C)[O-].CCOC(=O)/C=C(/C)[O-].[Al+3]
inactive: Potency [1] | Potency [2] | Potency [3] | Potency [4] | Potency [5]

Cc1ccc(C(C)C)cc2c(C)ccc1-2
inactive: Potency [1] | Potency [2] | Potency [3] | Potency [4] | Potency [5]

C=C(CC)C(=O)c1ccc(OCC(=O)O)c(Cl)c1Cl
active: Potency [2] 18.8 µM and 43 µM | Potency [3] 26.6 µM and 48.2 µM
inactive: Potency [1] | Potency [4]

Nc1ccc(C(=O)O)c(O)c1
inactive: Potency [1] | Potency [2] | Potency [3] | Potency [4] | Potency [7] | Potency [10] | outcome [8] | Potency [9]

CN1CCN(Cc2cc(-c3ccc4[nH]c(=O)oc4c3)co2)[C@@H](c2ccc(F)cc2)C1
active: Potency [2] 14.8 µM | Potency [3] 16.6 µM | Potency [6] 14.8 µM
inactive: Potency [1] | Potency [5]

O=S(=O)(O)c1ccc(N=Nc2c(O)ccc3ccccc23)cc1
inactive: Potency [1]
active: Potency [2] 61.1 µM | Potency [3] 30.6 µM | Potency [6] 54.5 µM | Potency [5] 27.3 µM

O=[N+]([O-])c1ccc(F)c(Cl)c1
inactive: Potency [1] | Potency [2] | Potency [3] | Potency [4] | Potency [5]

CC1(C)[C@@H](O)CC[C@]2(C)[C@H]3C(=O)C=C4[C@@H]5C[C@@](C)(C(=O)O)CC[C@]5(C)CC[C@@]4(C)[C@]3(C)CC[C@@H]12
5.96 µM (active) and inactive: Potency [3]
inactive: Potency [1] | Potency [2] | Potency [4] | Potency [7] | Potency [10] | outcome [8] | Potency [5] | Potency [9]

CNC(=O)c1ccccc1Sc1ccc2c(/C=C/c3ccccn3)n[nH]c2c1
active: Potency [2] 2.11 µM | Potency [3] 2.37 µM
inactive: Potency [1] | Potency [4]

FC(F)(F)c1cccc(Cl)c1
inactive: Potency [1] | Potency [2] | Potency [3] | Potency [4] | Potency [7] | outcome [8] | Potency [5]

CC1=Nc2ccccc2C1(C)C
inactive: Potency [1] | Potency [2] | Potency [3] | Potency [4]

CCC(=O)OC(=O)CC
inactive: Potency [1] | Potency [2] | Potency [3] | Potency [4] | Potency [5]

O=C(O)O
inactive: viability change, negative = cytotoxic [1] 4.34% [at 7.04 µM] | activity change, negative = cytotoxicity [2] -8.76% [at 8.52 µM] | activity, negative = cytotoxicity [3] -2.82% [at 8.53 µM] | activity change, negative = cytotoxicity [4] -8.19% [at 7.04 µM] | viability change, negative = cytotoxic [5] -5.91% [at 8.47 µM]

CCCCCCOC(=O)C(C)CC (centres undefined)
inactive: Potency [1] | Potency [2] | Potency [3] | Potency [4] | Potency [7] | Potency [10] | outcome [8] | Potency [5] | Potency [9]

CCCCCCCCCCC[C@@H](C[C@@H]1OC(=O)[C@H]1CCCCCC)OC(=O)[C@H](CC(C)C)NC=O
active: Potency [2] 1.06 µM | Potency [3] 0.376 µM
inactive: Potency [1] | Potency [4] | Potency [5]

C=C(C)C(=O)OCCCCCCCCCC
inactive: Potency [1] | Potency [2] | Potency [3] | Potency [6] | Potency [5]

CCn1c2ccccc2c2cc([N+](=O)[O-])ccc21
inactive: Potency [1] | Potency [4]
active: Potency [2] 48.6 µM | Potency [3] 27.3 µM

O=c1oc2cc(O)ccc2c2oc3cc(O)ccc3c12
inactive: Potency [1] | Potency [2] | Potency [3] | Potency [4] | Potency [5]
